Data on 24 compounds can be found in PubChem BioAssay (Tox21).

Records with an inconclusive call do not appear. Entries that show only a call come without a potency. Activity calls are given as the source filed them. Calls come from the whole dose curve.
Potency is the fitted concentration of half-maximal effect.

The nature of this test: qHTS assay for small molecule agonists of the antioxidant response element (ARE) signaling pathway - cell viability counter screen (AID 743203). Note: nearly all actives have a fitted effect of over 55% in size. The conditions noted are these: ARE-bla HepG2 viability, CellTiter-Glo luminescence, 16 h; series mostly up to 73.3 µM. The essentials:
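Cytotoxicity was tested in parallel with the ARE reporter screen. ARE-bla HepG2 cells were exposed to compounds for 16 hrs, and viability was taken from CellTiter-Glo luminescence.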
Regarding `CC(=O)c1ccc2c(c1)[C@H](NC(=O)c1ccc(F)cc1)[C@@H](O)C(C)(C)O2`, the Potency result was “inactive”.
Then `CCOc1ccc2[nH]cc(C(=O)NCc3ccccc3)c(=O)c2n1`, with “inactive”; and `Oc1ccc(Sc2ccc(O)cc2)cc1`, with “inactive”; and `N#Cc1cc2ccccc2c2ccccc12`, with “inactive”.
Then `CC(C)(Oc1ccc(Cl)cc1)C(=O)OCCCOC(=O)C(C)(C)Oc1ccc(Cl)cc1`, with “inactive”.
Turning to `CCN(CC)C(C)CN1c2ccccc2Sc2ccccc21` (centres undefined), the Potency result is “inactive”.
Then `Cc1ccc2c(ccc3ccccc32)c1`, with “inactive”; and `CC(Cc1cccc(C(F)(F)F)c1)NCCOC(=O)c1ccccc1` (centres undefined), with 23.7 µM (active).
As for `CN1CCC(OC(c2ccccc2)c2ccccc2)CC1`, the entry is “inactive”; as for `O=C(Cl)c1c(Cl)cccc1Cl`, “inactive”.
As for `CNCC[C@@H](Oc1ccccc1C)c1ccccc1`, the Potency result is “inactive”.
Then `COc1ccc(C(C)=O)cc1`, with “inactive”.
As for `O=C1Nc2cc(Cl)ccc2Oc2ccccc21`, the entry is “inactive”.
On to `CCCCCCCC/C=C\CCCCCCCC(N)=O`, for which the Potency result was “inactive”.
As to `O=C1CCCCCO1`, the Potency entry was “inactive”.
Consider `CCCCC(CC)COCCCN` (centres undefined), for which the Potency entry is “inactive”.
For the compound `C=CC(C)(CCC=C(C)C)OC(=O)c1ccccc1` (centres undefined), the Potency result was “inactive”.
Then `COC(Cc1ccccc1)OC`, with “inactive”.
As for `O=C(O)c1cn(C2CC2)c2cc(Cl)c(F)cc2c1=O`, the entry is “inactive”; as for `O=[N+]([O-])c1cc[n+]([O-])cc1`, 30.6 µM (active).
Then `Oc1ccc(O)c2c(O)cccc12`, with “inactive”; and `CC1(C)CCC(C)(C)c2cc(NC(=O)c3ccc(C(=O)O)cc3)ccc21`, with “inactive”.
On to `CC(=O)N(CC(=O)N(C)C)c1ccccc1`, for which the Potency entry was “inactive”.
Take `CC(=O)c1c(C)c([N+](=O)[O-])c(C(C)(C)C)c([N+](=O)[O-])c1C`: the Potency entry was “inactive”.
